# SNCA viab count = cell viability loss counter-screen | HEK-293-SNCA-luc viability, GF-AFC fluorescence, 24 h | Potency, µM (titrated, usually from 57.1 µM), for the others: at the highest dose activity change, negative = cytotoxicity, most hits filed as cytotoxic | 150,000 tested, 0.12% active;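 further: potency means the concentration at half of the fitted maximal effect; 0% = DMSO-treated cells and -100% = medium-only wells without cells; nearly all actives have a fitted effect of over 30% in size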
#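 HEK-293-SNCA-luc cells (1500/well) plated 24 h, then exposed 24 h to a dilution series; GF-AFC added 30 min at 37C, fluorescence 405/540 nm; normalised to medium-only and DMSO wells, Hill fit.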
# SNCA expr inhib = SNCA gene expression inhibition; Potency, µM (top dose mostly 57.2 µM), inactives show at the top dose activity change, negative = inhibition, most hits filed as inhibitors; 140,000 tested, 0.17% active; HEK-293 SNCA-luciferase knock-in, luminescence, 24 h;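 further: potency means the concentration at half of the fitted maximal effect; plate controls were DMSO cells for no effect and cell-free wells for full effect; nearly all actives have a fitted effect of over 45% in size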
# GPT2 inhibitor = blocks human glutamate pyruvate transaminase 2; Q8TD30; Recombinant GPT2, coupled pyruvate oxidase/HRP Amplex Red fluorescence; Potency, µM (series often up to 57.7 µM), for inactives: at the highest dose activity change, negative = inhibition, hits mostly inhibitors; 100,000 tested, 0.25% active; AID 1671188; further: potency means the concentration at half of the fitted maximal effect; nearly all actives have a fitted effect of over 60% in size
#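 Recombinant GPT2 (10ng/uL) with 250uM a-KG and 2mM L-alanine, 30 min at room temperature, in HEPES pH 7.5 buffer. Pyruvate detected by pyruvate oxidase/HRP/Amplex Red fluorescence after 30 min in the dark; AOA (50uM) as positive control.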
# IP6K1 inhibitor = IP6K1 kinase inhibition; Q92551; IP6K1 kinase, ADP-Glo luminescence, 2 h; active compounds read low; activity change, % (series mostly up to about 58 µM); 140,000 tested, 0.81% active; AID 1645851; in the data active means activity change below about -25%
# Target sequence (Q92551 whole entry, looked up): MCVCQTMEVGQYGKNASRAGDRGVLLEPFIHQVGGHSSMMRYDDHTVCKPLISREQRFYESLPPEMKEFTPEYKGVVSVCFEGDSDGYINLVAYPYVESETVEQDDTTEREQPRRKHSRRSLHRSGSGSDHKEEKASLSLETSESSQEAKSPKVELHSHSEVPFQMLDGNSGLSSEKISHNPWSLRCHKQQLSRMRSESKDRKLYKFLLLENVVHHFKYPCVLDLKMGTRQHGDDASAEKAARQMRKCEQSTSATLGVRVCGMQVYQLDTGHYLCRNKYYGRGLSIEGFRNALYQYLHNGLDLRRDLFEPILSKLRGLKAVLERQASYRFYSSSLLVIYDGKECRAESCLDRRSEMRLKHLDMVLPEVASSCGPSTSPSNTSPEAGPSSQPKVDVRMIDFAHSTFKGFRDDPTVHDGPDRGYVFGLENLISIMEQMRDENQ
#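 ADP-Glo luminescence measures ADP made by human IP6K1 during a 2 h RT reaction with ATP/IP6 (mix at 1.3 mM/130 uM); top library doses 57.5 and 19.1 uM final.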
# IP6K1 conf = human IP6K1 inhibition, confirmatory. shares compounds with IP6K1 inhibitor. recombinant IP6K1 kinase, ADP-Glo luminescence, 2 h. Potency, µM (titrated, usually from 49 µM), for inactives: top-dose activity change, negative = inhibition, hits mostly inhibitors. 1,200 tested, 13% active. AID 1645852; further: potency means the concentration at half of the fitted maximal effect; nearly all actives have a fitted effect of over 65% in size
# Active calls of the source: *; i = inactive; ? = inconclusive; . = no result given; ! = not confirmed by another sample; [ ] = remark or other dose. In the library only some 1% were active in any assay of this set; here they are far more common. Unless noted, the call rests on the fitted dose curve; in most records, active means well fitted curve in the direction sought with a large enough effect; inconclusive means small, poorly fitted or top-dose-only effect, or another doubt; inactive means no such curve, though single readings can be large; an effect the other way counts as inactive or inconclusive. Unless noted, on the % scale 0 is the no-effect control and ±100 the full control effect.
SMILES,SNCA viab count,SNCA expr inhib,GPT2 inhibitor,IP6K1 inhibitor,IP6K1 conf
Brc1ccc(CN2CCC(c3nc4ccncc4[nH]3)C2)cc1 (stereo unspecified),2%,-22%,5%,-52*!,?
COc1ccc(-c2cc3c(=O)n(CCNC(=O)c4cccc(OC)c4OC)ccn3n2)cc1,-20%,-3%,2%,-5,.
Cn1ncc2c(C(=O)NCc3ccccn3)cc(-c3ccccc3F)nc21,.,.,.,1,.
Cc1nn(-c2ccccc2)c2c1C(C)N(C1CCN(C(=O)c3cccc(Cl)c3)C1)C2=O (stereo unspecified),.,.,.,-3,.
Cc1ccc(NC(=O)N2CCCCC2c2nc(CCOCC3CCCC3)no2)cc1C (stereo unspecified),-11%,-11%,i,1,.
CC(C)N1C[C@H](Oc2ccccc2)[C@@H]1C1CCN(C(=O)c2ccccn2)CC1,3%,42%,?,4,.
O=C1COCC2(CN1Cc1ccccc1)CN(C(=O)c1ccc(F)c(Cl)c1)C2,-10%[87.6 µM],11%[87.6 µM],-3%[88.5 µM],4,.
CC(=O)NC1(C)CCN(Cc2ccc(-c3cccc(C(F)(F)F)c3)cc2)C1 (stereo unspecified),-27%[87.6 µM],124%[87.6 µM],i,24,.
O=C(Cc1cccn1-c1cccc(Cl)c1)NCCCN1CCCC1,-3%,11%,i,11,.
Cc1cc(-c2ccc(C)c(S(=O)(=O)N3CCC(C)CC3)c2)on1,-5%,-9%,.,-26*,-17%
O=C1Nc2ccccc2CN(CC2CCCCC2)C12CCNCC2,-24%,2%,-10%,-24,.
Cc1ccc(CNC(=O)Cc2c(C)c3c(cc(C)c4c(C)coc43)oc2=O)cc1,2%,-5%,.,-26*,-20%
CNC(=O)c1cc(C2CC2)nc2onc(C3CCCN3C(=O)Nc3ccc(Cl)cc3)c12 (stereo unspecified),.,.,.,4,.
CCOCCNc1ncnc2c1CN(C1CCCCC1)C(=O)CN2C,-14%,56%,?,-10,.
COc1cc2c(cc1OC)C(CNC(=O)Cc1ccccc1)N(C(=O)Nc1ccccc1F)CC2 (stereo unspecified),-30%,27%,-8%,0,.
CCOc1cc(-c2ccc(OC(=O)c3ccc(C)cc3)c(OC)c2)cc(=O)c2c(C)oc(C)c12,4%,2%,.,-27*,3%
CCN1c2cc(C(=O)NCc3ccccc3OC)ccc2C(=O)N2CCCCC21 (stereo unspecified),13%[12.5 µM],21%,i,3,.
CCOC(=O)C(Cc1cccc(N2CCN(C(=O)c3c(Cl)cccc3Cl)CC2)c1F)OC (stereo unspecified),.,.,.,11,.
FC(F)(F)c1ccccc1-c1nc(NCc2ccc(-c3ccc(Cl)c(Cl)c3)cc2)c2ccccc2n1,.,.,.,.,-4%
COc1ccc(N2CCN(C3CCCN(CC=C(C)C)C3)CC2)cc1 (stereo unspecified),-1%,-18%,?,8,.
COc1ccc(CN2CCN(c3cc(N(C)C)ncn3)CC2CCO)c(C)c1C (stereo unspecified),-2%,21%,i[11.5 µM],-35*,-9%
CC(=O)NO,-16%[23.9 µM],-26%[25.6 µM],i,-28*,-7%
CCOC(=O)C1CCN(c2c(C(=O)c3ccc(OCC)cc3)cnc3ccc(OC)cc23)CC1,?,?,.,-33*,-3%
Cc1ccc2c(c1)N(C(=O)N1CCC(C(=O)NCc3cccc(Br)c3)CC1)CCO2,-8%,-36%,.,-102*,-12%
Cc1cccc2c1O[C@H]1[C@H](C(N)=O)CN(C(=O)OCC(C)(C)C)[C@@H]21,.,.,.,13,.
SMILES,SNCA viab count,SNCA expr inhib,GPT2 inhibitor,IP6K1 inhibitor,IP6K1 conf
C#CCNC(=O)c1cc(-c2ccc(Cl)cc2Cl)c2nncn2n1,-9%[12.5 µM],14%[87.6 µM],5%[88.5 µM],6,.
COc1ccc(Cl)cc1NC(=O)Cn1ncc2c3ccccc3n(Cc3ccccc3)c2c1=O,2%,11%,.,-27*,-2%
COC(=O)c1ccc([C@H]2Nc3ccc(S(=O)(=O)Nc4cccc(C)c4)cc3[C@H]3C=CC[C@H]32)cc1,-1%,10%,.,6,.
COc1ccc(-c2cnc3[nH]cc(CC(N)=O)c3c2)cc1OC,-7%[87.6 µM],16%[87.6 µM],-1%[88.5 µM],-31*,?
O=C(NCC(F)(F)F)C1CCCN1C(=O)c1cccc(-c2ccccn2)c1 (stereo unspecified),7%,25%,1%,-3,.
Cn1nnnc1Sc1ncnc2scc(-c3ccc4c(=O)ccoc4c3)c12,.,.,.,.,-17%
Cc1ccc(-c2cc3c(=O)n(CCNC(=O)c4cc(C5CC5)[nH]n4)ccn3n2)c(C)c1,-11%,38%,i,-4,.
COc1ccccc1Nc1ccnc(N2CCC(NC(=O)C(C)C)CC2)n1,?,7%,i,3,.
CC(=O)Nc1ccc(NC(=O)c2c(-c3ccccc3)noc2C)cc1,-9%,-2%,.,13,.
O=C(NCCc1ccc(F)cc1)C1CCCN(c2nccc(Nc3ccccc3F)n2)C1 (stereo unspecified),6%[12.5 µM],-14%,i,1,.
Cc1ccc2c(CNCc3cccc(Cl)c3)c(C(=O)O)n(Cc3ccc(F)cc3Cl)c2c1,-3%,8%,.,-27*,17%
c1cc(NC2CCNCC2)nc(-c2cnc3ccccn23)c1,?,.,3%,-20,.
C[C@](Cc1ccc(O)c(O)c1)(NN)C(=O)O,-1%,-16%,4%,.,.
N[C@H](Cc1c[nH]c2ccccc12)C(=O)O,-19%[23.9 µM],-19%[25.6 µM],i,-8,.
CCCCn1c(=O)c(C(=O)N2CCN(C(=O)COC)CC2)nc2cccnc21,9%,7%,i,15,.
Cc1noc(-c2ccco2)c1C(=O)NCCOc1ccccc1,-8%,25%,-38%,-2,.
COc1ccc2nc(SCC(O)c3cccc(Br)c3)[nH]c2c1 (stereo unspecified),-3%,11%,.,-44*,-19%
CNC(=O)c1cc(-c2ccc(CO)cc2)cc2c1OCCN2Cc1cccnc1,6%[87.6 µM],3%[87.6 µM],-1%[88.5 µM],-26*,22%
Cc1cccc(CNS(=O)(=O)c2csc(C(N)=O)c2)c1,10%,?,.,-8,.
O=C(c1ccccc1)N1Cc2[nH]cnc2C[C@H]1c1nc(-c2ccc(Cl)cc2)no1,-19%[87.6 µM],?,i,-39*,?
CCOc1ccc(C2c3c(oc4ccccc4c3=O)C(=O)N2c2nnc(C)s2)cc1OC (stereo unspecified),-3%,24%,.,-37*,-10%
COCCC1(NC(=O)c2ccccc2)CCN(Cc2ccc3[nH]ccc3c2)CC1,-3%,18%,i,-7,.

# High-throughput results (PubChem)
